AmpC no deterg = AmpC beta-lactamase inhibition without detergent | P00811 | AmpC nitrocefin hydrolysis, absorbance 480 nm, 0.0001% Triton | Potency, µM (titrated, usually from 57.1 µM), inactives show top-dose activity change, negative = inhibition, actives largely listed as inhibitors | 330,000 tested, 0.52% active;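 further: plate controls were no compound for no effect and no enzyme for full effect; nearly all actives have a fitted effect of over 20% in size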
Target sequence (P00811 whole entry, looked up): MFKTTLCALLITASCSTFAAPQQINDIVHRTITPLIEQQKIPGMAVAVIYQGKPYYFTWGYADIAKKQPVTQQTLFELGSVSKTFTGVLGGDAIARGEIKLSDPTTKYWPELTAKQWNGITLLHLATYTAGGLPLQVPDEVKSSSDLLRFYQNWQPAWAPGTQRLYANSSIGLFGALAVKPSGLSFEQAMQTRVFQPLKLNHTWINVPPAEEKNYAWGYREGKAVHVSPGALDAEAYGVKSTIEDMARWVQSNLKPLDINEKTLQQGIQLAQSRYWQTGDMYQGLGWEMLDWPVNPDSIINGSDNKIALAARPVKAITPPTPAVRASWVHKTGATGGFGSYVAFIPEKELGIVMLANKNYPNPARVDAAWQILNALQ
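AmpC (5.3 nM in the dispensed reagent) in 20 mM phosphate pH 7.0 with 0.01% (detergent screen) or 0.0001% Triton X-100 was preincubated with compounds for 15 min at room temperature. Nitrocefin was then added from an 800 uM solution, and hydrolysis was followed at 480 nm.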
AmpC detergent = inhibitors of E. coli AmpC beta-lactamase with detergent; P00811; 370,000 tested, 0.041% active; AmpC hydrolysis of nitrocefin, absorbance 480 nm, 0.01% Triton; Potency, µM (doses to about 114 µM), for inactives: top-dose activity change, negative = inhibition, usual class: inhibitors;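 further: 0% = no-compound wells and -100% = no-enzyme wells; nearly all actives have a fitted effect of over 25% in size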
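20 mM phosphate pH 7.0 + 0.01% (detergent screen) or 0.0001% Triton X-100; 5.3 nM AmpC reagent; cpd preinc 15 min RT; nitrocefin (800 uM stock) to start; A480 q20 s × 4 min; Activity was normalised to no-enzyme and no-compound control wells.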
Giardia FBPA inh = blocks Giardia fructose-bisphosphate aldolase activity; A8B2U2; purified Giardia FBPA; AID 2451; Potency, µM (top dose mostly 59.6 µM), inactives show at the highest dose activity, negative = inhibition, hits mostly inhibitors; 290,000 tested, 0.71% active; further: nearly all actives have a fitted effect of over 55% in size
Target sequence (A8B2U2 whole entry, looked up): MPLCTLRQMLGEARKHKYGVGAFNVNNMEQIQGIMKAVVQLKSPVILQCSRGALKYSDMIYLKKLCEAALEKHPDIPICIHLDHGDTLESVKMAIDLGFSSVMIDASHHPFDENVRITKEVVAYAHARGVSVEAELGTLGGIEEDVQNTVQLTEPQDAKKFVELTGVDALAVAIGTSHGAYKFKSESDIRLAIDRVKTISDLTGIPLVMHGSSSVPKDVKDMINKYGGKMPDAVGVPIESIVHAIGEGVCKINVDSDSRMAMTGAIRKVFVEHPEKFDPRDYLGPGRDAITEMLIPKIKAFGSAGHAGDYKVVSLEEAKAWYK
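40 nM FBPA preincubated 10 min at RT with compound (up to 57.5 uM final), then substrate plus GAPDH/TPI/NAD/arsenate coupling and diaphorase/resazurin added. Fluorescence read after 20 min at RT, 525/598 nm.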
RE007 growth inh = less growth of the S. pombe RE007 Vpr strain | S. pombe RE007 Vpr strain, BacTiter-Glo ATP luminescence, 24 h | Potency, µM (top dose mostly 92.2 µM), for inactives: at the top dose activity change, negative = less growth, hits mostly inhibitors | 360,000 tested, 0.21% active; active means well fitted falling curve with a large enough effect; inconclusive means small, poorly fitted or top-dose-only effect; inactive means no such curve, though single readings can be large or run the other way; further: nearly all actives have a fitted effect of over 50% in size
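Fission yeast RE007 carrying one integrated HIV-1 vpr copy, seeded at OD 0.01 in PMG+AL medium with 23 nL pinned compound. Grown 24 h at 30 degrees; viability read by BacTiter-Glo luminescence after 5 min.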
Sm TGR block = inhibitors of Schistosoma mansoni thioredoxin glutathione reductase; Q962Y6; purified TGR, DTNB reduction, TNB absorbance 405 nm; Potency, µM (doses to about 114 µM), for the others: top-dose activity change, negative = inhibition, actives largely listed as inhibitors; 360,000 tested, 3% active; further: nearly all actives have a fitted effect of over 60% in size
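First, TGR (20 nM dispensed) and NADPH were mixed with compound. Second, a 15 min room-temperature incubation followed. Third, further NADPH and then DTNB were added to start the reaction. Finally, TNB absorbance was monitored kinetically.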
The depositor's hits bear a star; ? = inconclusive; . = no result given; [ ] = remark or other dose. An excerpt weighted towards active compounds, which were near 3.4% of everything screened. Unless noted, the call rests on the fitted dose curve; in most records, active means well fitted curve in the direction sought with a large enough effect; inconclusive means small, poorly fitted or top-dose-only effect, or another doubt; inactive means no such curve, though single readings can be large; an effect the other way counts as inactive or inconclusive. Unless noted, on the % scale 0 is the no-effect control and ±100 the full control effect; potency means the concentration at half of the fitted maximal effect.

SMILES	AmpC no deterg	AmpC detergent	Giardia FBPA inh	RE007 growth inh	Sm TGR block
COc1cc(/C=N/Nc2nncn2N)ccc1OCc1c(C)no[n+]1[O-]	18%	3%	5µM*	-16%	-30%
Cc1ccc(S(=O)Cc2nc(-c3ccc(C(=O)NC(C)c4ccccc4)cc3)oc2C)cc1 (centres undefined)	.	18%	.	.	14µM*
O=C(c1ccco1)N(c1ccccn1)c1ccccn1	-16%	-7%	4%	2%	25%
COc1ccc(CC(=O)Nc2c3c(nn2C(C)(C)C)CS(=O)(=O)C3)cc1OC	-4%	3%	.	-15%	35µM*
Cc1ccc(S(=O)(=O)N2CCN(C(=O)c3c(-c4ccccc4)noc3C)CC2)cc1	71%	5%	.	-1%	3%
CN(C)CCCNc1cc(C(C)(C)C)nc2c(-c3ccccc3)cnn12	122%	-2%	6%	2%	-2%
O=C(CSc1ccccc1Cl)c1ccco1	-29%	-17%	-9%	?	45µM*
CCOC(=O)c1ccc2c(c1)C1C=CCC1C(C(=O)OCC)N2 (centres undefined)	-8%	?	-14%	1%	32µM*
O=C(COC(=O)c1cc(NS(=O)(=O)c2cccs2)ccc1O)Nc1ccc(F)c(F)c1F	-53%	-10%	2%	-15%	-21%
C=C1C2CC[C@@]3(C)C(c4ccoc4)OC(=O)C[C@@]13OC1CC(=O)C(C)(C)C(C(O)C(=O)OC)[C@]12C (some centres undefined)	.	.	-6%	.	.
COc1ccccc1NC1=C(Cl)C(=O)N(C2CCCCC2)C1=O	14µM*	3%	-2%	10%	-11%
CCOCCCNC(=S)N1C2CCC1CC(NC(=O)NC1CCCCC1)C2 (centres undefined)	0.32µM*	-2%	0%	-8%	1%
CCOC(=O)c1cc(OC(=O)c2cccc(Cl)c2)n(-c2ccccc2)n1	.	11%	.	.	15%
Cc1cc(Cl)ccc1Oc1ccccc1C(=O)CC#N	4µM*	10%	-17%	16%	-1%
C[C@@H]1NC(=O)N[C@@H]1CCCCCC(=O)O	.	.	.	12%	.
O=C(O)C1Nc2c(Cl)cc(Cl)c(Cl)c2C2C=CCC12 (centres undefined)	.	.	.	5%	.
Nc1ncnc2c1ncn2[C@@H]1O[C@H](COP(=O)(O)O)[C@@H](O)[C@H]1O	0%	-11%	-3%	?	-25%
O=C(Cn1nc(-c2ccco2)ccc1=O)Nc1ccc(Cl)c(Cl)c1	-9%	-7%	1%	17%	7.1µM*
CN(C)c1ccc(C2Nc3cccc4cccc(c34)N2)cc1	-40%	-7%	-19%	-17%	32µM*
Cc1ccc(S(=O)(=O)c2nc(-c3ccccc3)oc2N2CCCCCC2)cc1	.	5%	.	.	-21%
Brc1cccc(C2Nc3cccc4cccc(c34)N2)c1	-28%	1%	-10%	36%	11µM*
COc1ccc(CC(=O)Nc2c3c(nn2C(C)(C)C)CS(=O)(=O)C3)cc1	-2%	3%	.	5%	-22%
O=C(CCS(=O)(=O)c1ccc(Br)cc1)N1CCC2(CC1)OCCO2	-19%	-1%	5%	-3%	4%
CC(=O)C1=C(C)OC(N)=C(C#N)C1c1cccc2ccccc12 (centres undefined)	-24%	-4%	20µM*	-2%	11µM*
CCC(NC(C)C)C(O)c1ccc(O)c(O)c1 (centres undefined)	-24%	-11%	2.8µM*	7%[18.4 µM]	?
SMILES	AmpC no deterg	AmpC detergent	Giardia FBPA inh	RE007 growth inh	Sm TGR block
CCOC(=O)N1CCN(C(=O)CS(=O)Cc2nc(-c3ccc(C)cc3)oc2C)CC1 (centres undefined)	30%	-11%	2%	5%	?
N#CCSc1nc2ccccc2c2nc3ccccc3n12	-38%	-5%	-2%	-2%	-3%
Cc1cc(NCc2ccccn2)n2ncc(-c3ccc(Cl)cc3)c2n1	15%	13%	-11%	28µM*	12%
O=C(CCC(=O)N1CCOc2ccccc21)N1CCOCC1	-19%	-15%	10%	9%	-9%
CCOc1ccc(C(=O)CCN2CCCCCC2)cc1	-11%	-17%	-7%	16µM*	0.32µM*
O=C(CC(Nc1ccccc1)C(=O)O)c1ccccc1 (centres undefined)	-27%	?	-12%	3%	2.2µM*
COCC(=O)Nc1cccc(Br)c1	-26%	-12%	4%	-8%	-6%
Oc1cccc(/C=N/NC(=S)Nc2cccnc2)c1O	32µM*	-4%	-12%	-6%	-10%
COc1ccc(-c2cn(-c3ccc(C)cc3C)c(=S)[nH]2)cc1OC	-1%	-7%	24%	-8%	-24%
CCCS(=O)(=O)c1nc(S(=O)(=O)c2ccc(C)cc2)c(NC(C)c2ccccc2)s1 (centres undefined)	.	-1%	.	.	5µM*
CCCCN1CNC(=S)N(CCc2ccc(OCC)c(OCC)c2)C1	52%	-1%	1%	-2%	8%
CCOC(=O)c1c(/N=C/c2ccccc2O)sc2c1CCC2	-14%	-4%	-11%	-8%	-19%
O=C1c2ccccc2C(=O)N1/N=C/c1ccc(O)c(O)c1O	-50%	-1%	7.9µM*	-8%	50µM*
COc1ccccc1NC(=O)CN(Cc1ccco1)C(=O)c1cc2ccccc2o1	-38%[11.4 µM]	-15%	-1%	.	22µM*
O=C(NCCc1c[nH]c2ccccc12)c1cncc(Br)c1	-17%	-4%	4%	9%	-13%
O=Cc1ccc2oc3nc4n(c(=O)c3c(=O)c2c1)CCCS4	-31%	-12%	?	-2%	0%
Cc1cc(C(=O)CN2C(=O)CN(C)C2=O)c(C)n1-c1cccc(S(=O)(=O)N2CCOCC2)c1	90%	2%	3%	0%	2%
O=C(O)CNC(=O)c1ccc(OC(F)F)cc1	-13%	0%	0%	-1%	0%
COc1ccc(OC)c(NC(=O)Nc2ccc3c(c2)CCC3)c1	8.9µM*	-6%	-6%	-3%	5%
COc1ccccc1N1CCN(C(=O)c2ccco2)CC1	-10%	-11%	0%	11%	-6%
O=C(C1=C(O)C(=O)N(CCc2ccccc2)C1c1ccncc1)c1cc2ccccc2o1 (centres undefined)	-24%	5%	12%	12%	.
O=C(NCCc1ccccc1)/C(=C/c1ccco1)c1ccccc1	-26%	-16%	?	-9%	13µM*
O=C(/C=C/c1ccco1)N1CCN(S(=O)(=O)c2cccs2)CC1	-9%	8%	-1%	-14%	3.5µM*
COc1ccc(CN(C)C(=O)c2cccc(S(=O)(=O)N3CCc4ccccc43)c2)c(OC)c1	82%	-2%	.	-5%	10%
